According to PubChem BioAssay:
The source made the active and inactive calls.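 How the source made its calls, unless noted: active means fluorescence slope higher than the sample average by over 3 SD (cut at about -0.22 in these data, passing the limit was not always enough); inactive means the rest.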

What was measured:
[1] = inhibitors of TNFa-induced NFkB p65 translocation, primary screen, imaging, HUVEC, MLSMR starter and 10KST1 sets (AID 438;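 active means inhibition above 20% together with a positive visual image hit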;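 further: compound added about 3h40 before a 20 min TNFalpha stimulation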;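 on inhibition: signal is the nuclear over cytoplasmic p65 intensity ratio per well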); settings: HUVEC TNFa-induced p65 nuclear translocation; cell count: measured here: nuclei count (cytotoxicity indicator), at 2.08 µM; inhibition: at 2 µM, stronger effect = higher value, 0% TNFa-plus-vehicle, 100% no-TNFa wells
[2] = reduction of polyQ htt aggregates in cells – imaging, exon1htt(103Q)mCFP cells, high-content imaging, primary screen (AID 483;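 active means visual image review flags a hit and inhibition of aggregation exceeds 20%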;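 further: compound exposure lasted 3 days before fixation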;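 on nuclei count: percent of the per-plate median nuclei count of sample wells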); settings: exon1htt(103Q)mCFP cell line, aggregate imaging, at 2 µM; inhibition of aggregation: stronger effect = higher value; nuclei count: measured here: cell count, toxicity
[3] = endothelial E-selectin expression blockers – imaging, HUVEC, immunofluorescence, MLSMR starter and 10KST1 sets, primary screen (AID 487;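 active means visually confirmed hit in the image check and inhibition above 20%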;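 on inhibition: signal is fraction of cell area covered by stained E-selectin grains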;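 on nuclei count: 100% = median nuclei count of all wells on the same plate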); settings: HUVEC TNFalpha-induced E-selectin immunofluorescence imaging, at 2 µM; inhibition: stronger effect = higher value; nuclei count: measured here: cell number, toxicity
[4] = molecular target: Voltage-gated potassium channel subunit beta-2 (Rattus norvegicus) (UniProt P62483); assay: inhibitors of rat Kvbeta2 reductase activity – biochemical, NADPH fluorescence, primary screen (AID 622); settings: recombinant KvBeta, 4-cyanobenzaldehyde reduction, at 10 µM, stronger effect = higher value;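 further: slope of raw intensity against log time taken from 70 to 1610 s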
[5] = molecular target: Voltage-gated potassium channel subunit beta-2 (Rattus norvegicus) (UniProt P62483); assay: enhancers of rat Kvbeta2 NADPH turnover – biochemical, NADPH fluorescence, primary screen (AID 623;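 active means NADPH fluorescence slope more negative than the mean of all samples by about 3 SD, 99.7% confidence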;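 further: fluorescence intensity change per second fitted from 20 to 320 s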); settings: Recombinant KvBeta, NADPH fluorescence decrease slope, 10 min; at 10 µM; stronger effect = lower value
[6] = molecular target: Alpha-2C adrenergic receptor (Homo sapiens) (UniProt P18825); assay: compounds altering alpha2C-coupled GIRK flux – cell-based, HEK293 alpha2C/GIRK1/2, thallium flux, primary screen (AID 624;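 active means fluorescence slope after compound addition differing from the mean of all screened samples at 99.7% confidence, in either direction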;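 further: slope of fluorescence ratio to pre-addition baseline per second over 15 to 24 s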); settings: thallium flux BTC fluorescence, at 10 µM, actives lie on both sides
[7] = blockers of RIG-like receptor reporter activation – cell-based, Sendai virus stimulus, luciferase, 10K MLSCN set, TLR/RLR signaling modifier project, primary screen (AID 602276;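 active means inhibition at or above 50% at 10 µM; inactive means inhibition below 50%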;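 further: firefly luciferase from ISG56 promoter only with Renilla not read in this screen; 0% = Sendai virus plus DMSO and 100% = medium plus DMSO without virus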); settings: HEK293 RL24 IRF3 luciferase reporter, at 10 µM, stronger effect = higher value
[8] = TLR3 IRF3 reporter activation blockers – cell-based, poly I:C stimulus, luciferase, 10K MLSCN set, primary screen (AID 602277;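 active means inhibition of the reporter signal at or above 50%; inactive means inhibition below 50%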); settings: HEK293-TLR3 RL24 IRF3 luciferase reporter, at 10 µM, stronger effect = higher value

Chain of Alpha-2C adrenergic receptor (Homo sapiens) (P18825 whole entry, looked up): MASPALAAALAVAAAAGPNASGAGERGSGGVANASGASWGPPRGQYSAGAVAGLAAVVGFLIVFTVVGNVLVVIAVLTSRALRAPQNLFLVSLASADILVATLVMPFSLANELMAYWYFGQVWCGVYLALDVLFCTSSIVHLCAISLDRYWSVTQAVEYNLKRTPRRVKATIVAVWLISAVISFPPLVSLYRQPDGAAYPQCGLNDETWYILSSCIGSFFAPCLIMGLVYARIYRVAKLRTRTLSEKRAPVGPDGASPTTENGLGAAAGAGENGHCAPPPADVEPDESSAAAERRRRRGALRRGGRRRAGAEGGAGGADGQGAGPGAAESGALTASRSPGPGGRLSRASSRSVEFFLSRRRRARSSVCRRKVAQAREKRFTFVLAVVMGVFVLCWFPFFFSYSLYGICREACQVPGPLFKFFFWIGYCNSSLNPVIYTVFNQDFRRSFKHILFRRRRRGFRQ
Chain of Voltage-gated potassium channel subunit beta-2 (Rattus norvegicus) (P62483 whole entry, looked up): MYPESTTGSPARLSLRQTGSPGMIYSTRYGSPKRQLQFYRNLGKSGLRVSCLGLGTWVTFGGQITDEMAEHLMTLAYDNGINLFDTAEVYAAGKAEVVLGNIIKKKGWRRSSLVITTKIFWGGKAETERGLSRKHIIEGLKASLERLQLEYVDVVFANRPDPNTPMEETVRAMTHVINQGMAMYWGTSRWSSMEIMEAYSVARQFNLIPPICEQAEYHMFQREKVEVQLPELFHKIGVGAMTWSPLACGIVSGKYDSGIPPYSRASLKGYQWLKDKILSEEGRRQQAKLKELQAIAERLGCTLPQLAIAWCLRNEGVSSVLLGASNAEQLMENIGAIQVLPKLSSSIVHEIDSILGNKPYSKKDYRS

SMILES	cell count [1]	inhibition [1]	inhibition of aggregation [2]	nuclei count [2]	inhibition [3]	nuclei count [3]	fluorescence slope [4]	NADPH fluorescence slope [5]	slope [6]	inhibition [7]	inhibition [8]
CCOC(=O)c1sc2nc(SCC#N)n(CCCN3CCCC3=O)c(=O)c2c1C	399	3.4% (inactive)	-11.9% (inactive)	89.9%	49% (inactive)	96.1%	-0.461 (inactive)	-6.7e-05 (inactive)	0.00586 (inactive)	4.69% (inactive)	-8.03% (inactive)
O=C1c2ccccc2C(=O)N1CCN1CCCCC1	528	0.3% (inactive)	-9.5% (inactive)	113%	-58.5% (inactive)	117%	-0.327 (inactive)	-5e-05 (inactive)	0.00644 (inactive)	-8.79% (inactive)	-2.11% (inactive)
CCCCOC(=O)C1=C(C)Nc2ncnn2C1c1cccc(OC)c1OC (stereo not drawn)	655	12.8% (inactive)	-20.9% (inactive)	113%	-71.2% (inactive)	111%	-0.403 (inactive)	-4e-05 (inactive)	0.00417 (inactive)	12.8% (inactive)	9.22% (inactive)
O=C(COC(=O)c1cc(S(=O)(=O)N2CCOCC2)cs1)c1ccccc1	692	-5.5% (inactive)	-9.6% (inactive)	103%	-88.5% (inactive)	114%	-0.485 (inactive)	-5.8e-05 (inactive)	0.00656 (inactive)	11.5% (inactive)	29.5% (inactive)
O=C(NCCCNC1CCCCC1)c1ccc(/C=N/O)nc1	221	2% (inactive)	-20.6% (inactive)	67.6%	-97.6% (inactive)	108%	-0.62 (inactive)	-1.9e-05 (inactive)	0.00681 (inactive)	7.85% (inactive)	23% (inactive)
CC1Cc2ccccc2N1C(=O)CSc1nnc2n1C(C)(C)Cc1ccccc1-2 (stereo not drawn)	247	-0.2% (inactive)	21.8% (inactive)	84.2%	5.5% (inactive)	69.7%	-0.434 (inactive)	2.5e-05 (inactive)	0.00483 (inactive)	5.38% (inactive)	-63.7% (inactive)
Cc1cc(C)cc(Nc2ncc3c(n2)CC(c2ccco2)CC3=O)c1 (stereo not drawn)	465	-18.3% (inactive)	-14.3% (inactive)	106%	-88% (inactive)	114%	-0.385 (inactive)	-3e-05 (inactive)	0.00418 (inactive)	14.2% (inactive)	-2.34% (inactive)
Cc1ccc(S(=O)(=O)CC2CSc3nnc(C)c(=O)n32)cc1 (stereo not drawn)	432	-3.3% (inactive)	3.8% (inactive)	91.3%	-36.1% (inactive)	173%	-0.38 (inactive)	-5.3e-05 (inactive)	0.00213 (inactive)	12.3% (inactive)	31.9% (inactive)
CCn1c(CCNC(=O)c2cccs2)nnc1SCC(=O)c1ccc(OC)cc1	263	0.8% (inactive)	-4.7% (inactive)	99.7%	-94.1% (inactive)	115%	-0.398 (inactive)	2.4e-05 (inactive)	0.00289 (inactive)	-4.44% (inactive)	-7.83% (inactive)
O=c1c2[nH]c3cccc(Cl)c3c2ncn1CCN1CCCCC1	300	-2.8% (inactive)	-4.9% (inactive)	89%	-0.5% (inactive)	106%	-0.618 (inactive)	-2.5e-05 (inactive)	0.00476 (inactive)	16.5% (inactive)	27.2% (inactive)
CCc1ccccc1NC(=O)C(CC)Sc1nc2cc3c(cc2c(=O)n1Cc1ccco1)OCO3 (stereo not drawn)	486	9.8% (inactive)	-21.1% (inactive)	115%	-3.3% (inactive)	105%	-0.494 (inactive)	-1.8e-05 (inactive)	0.00667 (inactive)	16.3% (inactive)	22.3% (inactive)
O=C(Nc1ccc2c(c1)nc1n2CCSC1)c1ccccc1	487	-0.5% (inactive)	13.7% (inactive)	106%	-0.8% (inactive)	119%	-0.444 (inactive)	-1.4e-05 (inactive)	0.00391 (inactive)	-30.3% (inactive)	-80.3% (inactive)
O=C1CCN(C(=O)c2ccccc2)C2CCCCC12 (stereo not drawn)	511	-8.7% (inactive)	4.4% (inactive)	41.3%	19.1% (inactive)	81.9%	-0.408 (inactive)	1.6e-05 (inactive)	0.00412 (inactive)	-7.18% (inactive)	15.9% (inactive)
COC(=O)c1sc(N)c(C(=O)OC)c1COC(=O)C1CC(=O)N(Cc2ccco2)C1 (stereo not drawn)	303	-1.9% (inactive)	-1.7% (inactive)	100%	-45.6% (inactive)	124%	-0.265 (inactive)	-4.3e-05 (inactive)	0.00671 (inactive)	15.8% (inactive)	11.9% (inactive)
COC(=O)c1cc(=O)n(Cc2ccc3c(c2)OCO3)c(=Nc2ccccc2)s1	575	2.9% (inactive)	8.9% (inactive)	124%	-30.3% (inactive)	107%	-0.545 (inactive)	-3.4e-05 (inactive)	0.00623 (inactive)	12.2% (inactive)	27.1% (inactive)
Cn1c(=O)c2c(-c3ccncc3)c3c(nc2n(C)c1=O)-c1ccccc1C3=O	637	0% (inactive)	-3.3% (inactive)	98.9%	-113% (inactive)	136%	-0.497 (inactive)	4.5e-05 (inactive)	0.00591 (inactive)	14.2% (inactive)	22.4% (inactive)
CC1=C(C)C(=O)NC(Nc2nc(C)c3cc(C)cc(C)c3n2)N1 (stereo not drawn)	540	-14.3% (inactive)	-9.7% (inactive)	103%	5.2% (inactive)	115%	-0.285 (inactive)	-2.3e-05 (inactive)	0.00676 (inactive)	7.09% (inactive)	-49.5% (inactive)
Cc1ccc(S(=O)(=O)N2CCCC(C(=O)NC3=NCCS3)C2)cc1 (stereo not drawn)	306	7.4% (inactive)	-0.7% (inactive)	111%	-27.5% (inactive)	106%	-0.601 (inactive)	-3.9e-05 (inactive)	0.00373 (inactive)	14.7% (inactive)	13.5% (inactive)
Cc1c(C(=O)Nc2nnc(C(F)(F)F)s2)oc2ccccc12	778	-8.8% (inactive)	-7.7% (inactive)	121%	-57.7% (inactive)	108%	-0.419 (inactive)	2.3e-05 (inactive)	0.00814 (inactive)	-13.9% (inactive)	-95.9% (inactive)
CCOc1ccc(C2C(C(=O)OC)=CN(CCOC)C=C2C(=O)OC)cc1	298	6% (inactive)	-3.4% (inactive)	105%	-6% (inactive)	110%	-0.141 (inactive)	-8.2e-06 (inactive)	0.00651 (inactive)	-9.2% (inactive)	7.51% (inactive)
COC(=O)c1oc2ccc(Br)cc2c1NC(C)=O	644	-0.8% (inactive)	35.6% (active)	90.2%	-28.5% (inactive)	112%	-0.575 (inactive)	-3.5e-05 (inactive)	0.00664 (inactive)	16.9% (inactive)	30.7% (inactive)
O=C(NCc1cccs1)C(Cc1ccccc1)n1cccc1 (stereo not drawn)	602	-6.3% (inactive)	6.2% (inactive)	95.4%	-25.8% (inactive)	115%	-0.614 (inactive)	-5.2e-05 (inactive)	0.00634 (inactive)	1.52% (inactive)	26.2% (inactive)
Cc1ccc(-c2cc(C(F)F)n3ncc(C(=O)N4CCN(c5ccccn5)CC4)c3n2)cc1	829	-1.7% (inactive)	9.3% (inactive)	85.3%	-56.7% (inactive)	120%	-0.514 (inactive)	-3e-05 (inactive)	0.00598 (inactive)	17.4% (inactive)	42.8% (inactive)
Fc1ccc(-c2nnc3ccc(N4CCCC4)nn23)cc1	662	0.5% (inactive)	-1% (inactive)	97.7%	-61.6% (inactive)	120%	-0.56 (inactive)	2e-05 (inactive)	0.00653 (inactive)	3.21% (inactive)	-61.2% (inactive)
COc1ccc(C(=O)N2CCN(C3CCCCC3)CC2)c(OC)c1	324	-0.9% (inactive)	-21.3% (inactive)	83.3%	-48.1% (inactive)	138%	-0.609 (inactive)	-1.5e-05 (inactive)	0.00408 (inactive)	1% (inactive)	12.4% (inactive)
S=C(NCC1CCCO1)n1nnc2ccccc21 (stereo not drawn)	718	-5.9% (inactive)	-2.9% (inactive)	94.6%	52% (inactive)	92.8%	-0.399 (inactive)	4.6e-05 (inactive)	0.00794 (inactive)	12.9% (inactive)	13.5% (inactive)
CC(=O)N1CCN(S(=O)(=O)c2ccc(S(=O)(=O)NC3CC3)cc2)CC1	716	-8.1% (inactive)	0.7% (inactive)	99.7%	33.9% (inactive)	112%	-0.444 (inactive)	-2.2e-05 (inactive)	0.00506 (inactive)	18.5% (inactive)	18% (inactive)
CCCCc1cc2c(c(NC(C)=O)n1)c(=O)oc1ccccc12	620	-9.4% (inactive)	14.7% (inactive)	110%	3.6% (inactive)	104%	-0.509 (inactive)	-2.7e-05 (inactive)	0.00617 (inactive)	12.1% (inactive)	40.5% (inactive)
